Measurements: PubChem BioAssay AID1159580 (chemical genetic matrix, 2015)
Several values for one entry are separate records, joined by “and”; a condition that tells them apart may be missing. Identical values can stand only once. The campaign covered roughly 5,500 compounds. About 2,000 (36%) were called active. About 18% were inconclusive and are not listed. No stated cut-off is given here; in the data, active means normalized growth mostly below about 0.91 (no sharp cut-off); inconclusive means no clear call, values can overlap the other calls; inactive means mostly above about 0.92. Some of the results follow.

Experiment: chemical genetic growth profiling, strain panel (AID 1159580);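 further: tested at 20 µM; growth read once vehicle control cultures reached saturation at 30 °C; 1 = growth at the plate median or of vehicle wells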
Conditions: S. cerevisiae deletion strains, growth OD

Measured: normalized growth

CO[C@@]1(NC(=O)CSCC#N)C(=O)N2C(C(=O)O)=C(CSc3nnnn3C)CSC21 (stereo partly specified)
inactive: locus YAL013W, strain DEP1, stronger effect = lower value 1.01 | locus YAL021C, strain ccr4, stronger effect = lower value 0.941 | locus YAL026C, strain drs2, stronger effect = lower value 0.985 | locus YAL030W, strain snc1, stronger effect = lower value 0.988 | locus YBL061C, strain skt5, stronger effect = lower value 0.985 | locus YBR009C, strain hhf1, stronger effect = lower value 0.988 | locus YBR021W, strain FUR4, stronger effect = lower value 1 | locus YBR023C, strain chs3, stronger effect = lower value 0.994 | locus YBR171W, strain sec66, stronger effect = lower value 0.997 | locus YBR229C, strain ROT2, stronger effect = lower value 1.01 | locus YBR231C, strain swc5, stronger effect = lower value 0.981 | locus YBR279W, strain paf1, stronger effect = lower value 0.981 | locus YCL011C, strain gbp2, stronger effect = lower value 0.993 | locus YCL016C, strain dcc1, stronger effect = lower value 0.975 | locus YCL029C, strain bik1, stronger effect = lower value 1.03 | locus YCL069W, strain vba3, stronger effect = lower value 0.986 | locus YCR088W, strain abp1, stronger effect = lower value 0.996 | locus YDL005C, strain med2, stronger effect = lower value 0.909 | locus YDL035C, strain GPR1, stronger effect = lower value 1.02 | locus YDL040C, strain nat1, stronger effect = lower value 0.988 | locus YDL074C, strain BRE1, stronger effect = lower value 1.03 | locus YDL101C, strain DUN1, stronger effect = lower value 1.01 | locus YDL134C, strain PPH21, stronger effect = lower value 1.01 | locus YDL185W, strain tfp1, stronger effect = lower value 1.03 | locus YDL192W, strain arf1, stronger effect = lower value 1.04 | locus YDR001C, strain nth1, stronger effect = lower value 1 | locus YDR069C, strain doa4, stronger effect = lower value 0.973 | locus YDR101C, strain arx1, stronger effect = lower value 1.03 | locus YDR137W, strain rgp1, stronger effect = lower value 0.948 | locus YDR150W, strain NUM1, stronger effect = lower value 1.01 | locus YDR159W, strain sac3, stronger effect = lower value 0.927 | locus YDR162C, strain NBP2, stronger effect = lower value 1.04 | locus YDR195W, strain ref2 1 | locus YDR297W, strain sur2, stronger effect = lower value 1 | locus YDR318W, strain mcm21, stronger effect = lower value 1.03 | locus YDR334W, strain swr1, stronger effect = lower value 1 | locus YDR335W, strain msn5, stronger effect = lower value 0.99 | locus YDR388W, stronger effect = lower value 1.02 | locus YDR392W, strain spt3, stronger effect = lower value 0.878 | locus YDR502C, strain sam2, stronger effect = lower value 1.03 | locus YEL003W, strain gim4, stronger effect = lower value 1 | locus YEL037C, strain rad23, stronger effect = lower value 1 | locus YEL061C, strain CIN8 (second series), stronger effect = lower value 1.01 | locus YEL061C, strain CIN8, stronger effect = lower value 1.01 | locus YER015W, strain faa2, stronger effect = lower value 0.982 | locus YER016W, strain bim1, stronger effect = lower value 0.968 | locus YER110C, stronger effect = lower value 1.04 | locus YER111C, strain swi4, stronger effect = lower value 0.982 | locus YER155C, strain BEM2 (second series), stronger effect = lower value 0.968 | locus YER155C, strain BEM2, stronger effect = lower value 1.01 | locus YER167W, strain BCK2, stronger effect = lower value 1.02 | locus YFR010W, strain ubp6, stronger effect = lower value 1 | locus YGL078C, strain dbp3, stronger effect = lower value 1.03 | locus YGL086W, strain mad1, stronger effect = lower value 1.02 | locus YGL167C, strain pmr1, stronger effect = lower value 0.984 | locus YGL173C, strain kem1, stronger effect = lower value 0.97 | locus YGL227W, strain vid30, stronger effect = lower value 1.01 | locus YGL240W, strain doc1, stronger effect = lower value 0.959 | locus YGL248W, strain PDE1, stronger effect = lower value 1.01 | locus YGL253W, strain hxk2, stronger effect = lower value 0.998 | locus YGR078C, strain PAC10, stronger effect = lower value 1.01 | locus YGR135W, strain pre9, stronger effect = lower value 1.01 | locus YGR229C, strain SMI1, stronger effect = lower value 1.02 | locus YGR252W, strain gcn5, stronger effect = lower value 1.07 | locus YHR013C, strain ard1, stronger effect = lower value 0.964 | locus YHR027C, strain rpn1, stronger effect = lower value 0.98 | locus YHR030C, strain SLT2, stronger effect = lower value 1.01 and 0.983 | locus YHR079C, strain IRE1 (second series), stronger effect = lower value 1.02 | locus YHR079C, strain IRE1, stronger effect = lower value 0.986 | locus YHR094C, strain hxt1, stronger effect = lower value 1.03 | locus YHR129C, strain ARP1, stronger effect = lower value 1.01 | locus YHR142W, strain chs7, stronger effect = lower value 1.01 | locus YHR200W, strain rpn10, stronger effect = lower value 1.04 | locus YIL066C, strain RNR3, stronger effect = lower value 1.03 | locus YIL073C, strain SPO22, stronger effect = lower value 1.13 | locus YIL125W, strain kgd1, stronger effect = lower value 1.03 | locus YIR030C, strain dcg1, stronger effect = lower value 1.03 | locus YJL092W, strain hpr5, stronger effect = lower value 1 | locus YJL095W, strain BCK1 (second series), stronger effect = lower value 0.979 | locus YJL095W, strain BCK1, stronger effect = lower value 1.01 and 0.98 | locus YJL115W, strain asf1, stronger effect = lower value 0.984 | locus YJL129C, strain trk1, stronger effect = lower value 0.99 | locus YJL134W, strain LCB3, stronger effect = lower value 1 | locus YJL154C, strain vps35, stronger effect = lower value 1 | locus YJL164C, strain tpk1, stronger effect = lower value 0.973 | locus YJL166W, strain qcr8, stronger effect = lower value 0.978 | locus YJL168C, strain set2, stronger effect = lower value 1.04 | locus YJL187C, strain SWE1 (second series), stronger effect = lower value 1.01 | locus YJL187C, strain SWE1, stronger effect = lower value 0.985 | locus YJR043C, strain POL32, stronger effect = lower value 1.01 | locus YJR066W, strain TOR1, stronger effect = lower value 0.942
